Measured values from the supplement of paper PMC3334620.
Whole data set: some 33,000 sequences, median “E-score (-0.5 to 0.5)” near -0.0014, cut for the highest 2% near 0.25. The sample as a whole holds a higher share of the highest values than the screen did.

target: T1, Cad1 (UniProt P24813); test: PBM E-score (8-mer binding enrichment) (E-score (-0.5 to 0.5)); higher = stronger / more preferred TF binding; details: protein concentration: 100 nM; construct: GST-full length
T1 sequence: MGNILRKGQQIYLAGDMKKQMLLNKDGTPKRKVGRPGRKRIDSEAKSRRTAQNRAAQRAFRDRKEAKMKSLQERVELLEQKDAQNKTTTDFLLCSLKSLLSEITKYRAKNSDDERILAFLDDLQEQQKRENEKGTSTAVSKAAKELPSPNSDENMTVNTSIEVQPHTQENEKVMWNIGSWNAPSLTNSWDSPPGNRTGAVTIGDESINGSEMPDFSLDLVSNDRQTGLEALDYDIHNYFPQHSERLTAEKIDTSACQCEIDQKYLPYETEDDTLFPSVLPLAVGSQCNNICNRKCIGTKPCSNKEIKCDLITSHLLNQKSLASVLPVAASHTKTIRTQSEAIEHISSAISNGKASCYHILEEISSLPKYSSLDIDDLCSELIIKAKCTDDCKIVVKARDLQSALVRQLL
Procedure: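 Universal 'all 10-mer' protein binding microarrays (Agilent AMADID 015681) probed with GST-tagged S. cerevisiae TFs (full-length or DBD) made by in vitro transcription/translation (PURExpress), about 100-200 nM. Bound TF was detected with fluorescent anti-GST. Each ungapped 8-mer (which stands for itself and its reverse complement) is scored by the PBM enrichment score (E-score), a modified Wilcoxon-Mann-Whitney statistic from -0.5 to +0.5, computed with the Universal PBM Analysis Suite. Scale: above 0.35 generally sequence-specific binding.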

In order of rising “PBM E-score” value:
1. GAGTCCGC  -0.377
2. TAGAGTCA  -0.321
3. GGCACACC  -0.298
4. ATAGGCAT  -0.202
5. CCGTTGGA  -0.182
6. ACCAGGCA  -0.169
7. CCTCCTTC  -0.165
8. ACTATAGG  -0.161
9. GGGAAGAC  -0.154
10. CATTTCGC  -0.15
11. GCTTAGCC  -0.148
12. CTAGCCCA  -0.145
13. ACCGATGG  -0.143
14. ATGCTTGC  -0.14
15. AGGCAGGG  -0.133
16. CTTCCGTC  -0.133
17. AGGTGTAG  -0.128
18. CGCCCTGC  -0.128
19. AGATCAGG  -0.128
20. GGCTTTAA  -0.12
21. CCCGCGCC  -0.118
22. GACTCTAA  -0.118
23. GACGTATC  -0.107
24. AACCCCAT  -0.107
25. CGGCACAA  -0.103
26. ACCCTAAG  -0.101
27. ACCGCCGA  -0.0944
28. ACCACCAA  -0.0937
29. CAGAGCAA  -0.0906
30. AGCTAGTG  -0.0897
31. CTACGGCC  -0.0892
32. ACCCATGA  -0.0855
33. CAAGTGGA  -0.0832
34. CCGTTCCC  -0.0828
35. AAAGCCAA  -0.0764
36. CTGGCTGC  -0.0751
37. CTCACGTA  -0.0707
38. CTAAGATA  -0.0701
39. CTAAGACC  -0.0662
40. GGTGGGTA  -0.0656
41. CCTAATAG  -0.0644
42. CCCGCCGA  -0.0624
43. AGGCCGAA  -0.0603
44. ATCCTAGA  -0.0558
45. ATGCCCGA  -0.0531
46. AGCTCACG  -0.0493
47. TCGGTACA  -0.0456
48. CCGACCTC  -0.0414
49. CCAAATCA  -0.041
50. CTTACGTC  -0.0353
51. ATCTTCAC  -0.0332
52. ATTTCCAA  -0.03
53. ACTGGTCA  -0.0283
54. TACCACTA  -0.0282
55. AGCTAGCA  -0.0255
56. CCCAAAAA  -0.0252
57. ATCCAACC  -0.0228
58. GATTTCGA  -0.0223
59. CTCATGAC  -0.0193
60. GAGGCTTA  -0.0175
61. GCTATCGA  -0.0158
62. ACTATAGA  -0.00757
63. CCCGCCGG  -0.00326
64. GCCGCGGA  -0.00234
65. ACAAGAAT  0.00675
66. CGGACACA  0.00739
67. CACTTAAC  0.00927
68. CCTAATAC  0.013
69. AATTATAG  0.0146
70. GACTAAGA  0.0179
71. AAGAGCTG  0.0198
72. AATATAGC  0.0229
73. CACCTAAA  0.0285
74. CCCGCGGC  0.0319
75. GGATTACA  0.0354
76. AGCGCGGC  0.0398
77. CCGATGAG  0.0417
78. AGAGACGG  0.0418
79. TCGTTAGA  0.0445
80. GCAAGAAC  0.0479
81. ATTTAGGA  0.0482
82. GTCATGAA  0.0483
83. ATTACGAG  0.0536
84. AACAGGGC  0.0552
85. AAACGTAC  0.0592
86. AGTCGGCG  0.0599
87. ACTGCGCG  0.0621
88. ATATTGTA  0.0624
89. ATAAGCCA  0.063
90. GATATTCA  0.0631
91. AAAGAACC  0.0643
92. CCCGCGGA  0.0649
93. CAGCTTCA  0.0676
94. AAAAGAAG  0.0683
95. TGCGTGAA  0.0712
96. ACTACTAC  0.0727
97. ACACCTGC  0.0761
98. GAGGTTCA  0.0769
99. ATCGATGG  0.0786
100. GTTACGTA  0.0792
101. AGCGCGCC  0.082
102. CTTGGGGA  0.0866
103. CCTAATAA  0.0868
104. AAACCCAG  0.0892
105. ACTGCACT  0.0895
106. TTAACAAA  0.0927
107. ATAAGATC  0.0938
108. CGTACTTC  0.096
109. TCTTAACA  0.0995
110. GCAAATCA  0.101
111. AGTTATAT  0.101
112. CATTATAA  0.104
113. CCAATTTC  0.105
114. CCCGCGCA  0.106
115. AATGCCGT  0.107
116. ACATAAGC  0.107
117. AGATTACC  0.107
118. GCATAAGA  0.108
119. AAAAGAAC  0.118
120. AAAAAATT  0.12
121. AATATAGG  0.123
122. ATCCACTA  0.127
123. AGAAATTC  0.13
124. GAAAATTA  0.13
125. ATTATTCC  0.131
126. CCACACGC  0.131
127. CGCGTTCC  0.132
128. GGCGCTCA  0.149
129. GTCACTTA  0.151
130. GCTAATAC  0.152
131. TAAATTTA  0.154
132. ACTTATAC  0.154
133. ACTACTAA  0.158
134. AGTAATAG  0.16
135. ATTACGTG  0.163
136. TAAAATAA  0.164
137. AATTATGT  0.167
138. CTTATTCA  0.17
139. GTTACGAA  0.17
140. AATTATAC  0.172
141. GGCGCGCC  0.172
142. AATTTGCG  0.173
143. CATGTGCG  0.173
144. AATATCGG  0.183
145. TCTGAACA  0.184
146. ACTAACAC  0.184
147. AGATTACT  0.184
148. TATTATAA  0.185
149. CAAAATTA  0.187
150. GAATTATA  0.19
151. AAATTACA  0.191
152. ACTAACAG  0.193
153. ATTATTCG  0.195
154. CGATTACA  0.197
155. TGGCGCCA  0.198
156. ACGCGTCA  0.198
157. ACTTATAT  0.202
158. ATAAGAAC  0.205
159. ACCGCGGA  0.207
160. GGAAATTA  0.208
161. AATAATAT  0.208
162. ATAAGAAA  0.209
163. AGTAATAC  0.21
164. CGCGCGGA  0.212
165. CCGGAAAA  0.215
166. AATTATGG  0.216
167. CGGAAAAC  0.221
168. ACTAATAA  0.226
169. AAAATTTT  0.234
170. GCTTATAA  0.235
171. AATATATG  0.236
172. AAATTATA  0.237
173. CAATTACA  0.241
174. AATATCGA  0.242
175. AATATATA  0.244
176. ATCACCAC  0.245
177. GTTATTCA  0.251
178. ACAAGAAC  0.251
179. AGATTACG  0.252
180. ACTACTAT  0.253
181. AAAAATTA  0.254
182. CGCGCGCC  0.254
183. GCATAAGC  0.254
184. ACTAACAT  0.255
185. AAAAGAAT  0.257
186. ATTATTCA  0.26
187. CGCGCGGC  0.261
188. AAACCCAT  0.261
189. ATAAGATA  0.264
190. TAATTACA  0.265
191. AAAAATTT  0.269
192. AATATCGT  0.272
193. TGATTACA  0.275
194. AATTATAA  0.276
195. GCCGCCGA  0.277
196. ACAAATCA  0.279
197. ACTTATAA  0.279
198. GATTTCGC  0.28
199. AATATAGT  0.281
200. ATAAGAAT  0.284
201. GTCATGAC  0.288
202. GATTATAA  0.29
203. AATTATAT  0.29
204. ACTATAGT  0.293
205. AGAAATTA  0.296
206. TAAAATTA  0.297
207. AATTATGA  0.297
208. CCCGCGCG  0.298
209. ACTAATAC  0.301
210. ACTAATAT  0.302
211. TAATTATA  0.306
212. TCCGCGGA  0.311
213. AATATATT  0.322
214. ACTAATAG  0.325
215. ATTACGAA  0.327
216. CTTACGTA  0.328
217. AGTAATAT  0.346
218. GCCGCGGC  0.347
219. ATTACGTA  0.392
